CDC25B-CDK2 inh: human CDC25B-CDK2/CyclinA binding inhibition. HTRF CDC25B-CDK2/CyclinA binding, anti-His/anti-Flag; active compounds read high. P30305+P24941. z-score (no concentration beside the values). AID 1259370. hit rate 0.72% among 94,000; in the data active = z-score above about 3.2
HIV TAR-Tat: HIV-1 TAR-Tat binding disruption | HIV-1 TAR RNA, Tat peptide displacement FRET; active compounds read high | z-score (no concentration beside the values) | hit rate 0.6% among 100,000 | AID 1259389; active = z-score of 3 or more in at least 2 runs
Each line names hits and unclear results; the compound was inactive in the other large screens. Only some compounds are listed: those with a hit (about 0.86% of all), similar ones and a draw of the others.

N[C@@H](Cc1ccc([N+](=O)[O-])cc1)C(=O)O	none (no result: HIV TAR-Tat)
N/C(=N\O)c1c(-c2ccccc2)cc(-c2ccc(F)cc2)[nH]c1=O	CDC25B-CDK2 inh 11 (no result: HIV TAR-Tat)
Cc1nc(C(=O)Nc2ccc3nsnc3c2)cc2c1[nH]c1ccccc12	none
Cc1cc(C)c2oc(C(=O)Nc3sc4c(c3C(=O)NCc3ccco3)CCC4)cc(=O)c2c1	none
Cc1ccc(-c2n[nH]c(=O)c3c2CCCC3)cc1S(=O)(=O)N1CCCC(C)C1 (configuration not stated)	none
Cc1c([N+](=O)[O-])sc2nc[nH]c(=O)c12	HIV TAR-Tat 11.4
Cc1cccc2c1N[C@H](c1ccc(C(=O)O)cc1)C1CC=CC21 (some centres not stated)	CDC25B-CDK2 inh 6.8
O=C(CN1C(=O)c2ccccc2Sc2ncccc21)Nc1ccc2c(c1)OCO2	HIV TAR-Tat 12.6 (no result: CDC25B-CDK2 inh)
Cc1c(Cl)cccc1-n1c(=O)c(C#N)cc2c(=O)n3ccccc3nc21	none
Cc1cc(-c2nc(C)c(-c3nnc(SCC(=O)Nc4ccc(C(C)C)cc4)n3C)s2)no1	none (no result: HIV TAR-Tat)
CC(=O)N(c1ccc(Br)cc1)C1SC(=O)N(c2ccccc2)C1=O (configuration not stated)	none
Clc1cccc(CN2CCc3nc(N4CCOCC4)ncc3C2)c1	none (no result: CDC25B-CDK2 inh)
N#CC1=C2SCN(c3ccc(Br)cc3)CN2C(=O)CC1c1cccc(F)c1 (configuration not stated)	CDC25B-CDK2 inh 6.61
COC(=O)c1c(SC)[nH]c2ccsc2c1=O	none
C=CCOC(=O)c1sc(N2C(=O)c3oc4ccc(F)cc4c(=O)c3C2c2ccc(C)cc2)nc1C (configuration not stated)	none
O=C(/C=C/c1ccc(O)c(O)c1)O[C@H](Cc1ccc(O)c(O)c1)C(=O)O	HIV TAR-Tat 16.6 (no result: CDC25B-CDK2 inh)
N#Cc1nc(-c2ccc(S(=O)(=O)N3CCc4ccccc4C3)cc2)oc1NCCCn1ccnc1	CDC25B-CDK2 inh 11
COc1ccc(NC(=O)c2sc(=S)n3c2[nH]c(=O)c2sccc23)cc1OC	HIV TAR-Tat 9.2 (no result: CDC25B-CDK2 inh)
Cn1c(=O)c(=O)n(C)c2cc(N3CCCC3)c(NC(=O)c3cccs3)cc21	none
COc1ccc2c(c1)c(=O)oc1cc3oc(C)c(-c4ccccc4)c3cc12	none
CCOC(=O)C1=C(C)NC2=C(C(=O)CC(C)(C)C2)C1c1cccc(O)c1 (configuration not stated)	none
O=C(CSc1nc(-c2ccc(Cl)cc2)nc2cc(=O)[nH]n12)Nc1ccccc1	none (no result: CDC25B-CDK2 inh)
COC(=O)c1ccc(N2CSC3=C(C#N)C(c4ccc(C)cc4)CC(=O)N3C2)cc1 (configuration not stated)	CDC25B-CDK2 inh 15.6
Cc1c(Cl)ccc2c(=O)c(C(=O)O)c[nH]c12	none
COc1cc(OC)cc(C(=O)N2CCC3(CC2)Nc2cccnc2NC3=NC2CCCCC2)c1	none (no result: CDC25B-CDK2 inh)
N#CC1=C2SCN(Cc3ccco3)CN2C(=O)CC1c1ccc(OCc2ccc(Cl)cc2)cc1 (configuration not stated)	none
CCOc1ccc(C2CC(=O)N3CN(C)CSC3=C2C#N)cc1OC (configuration not stated)	CDC25B-CDK2 inh 3.64
C/C1=C\CC(C)(C)/C=C/C(=O)/C(C)=C/CC1	none (no result: CDC25B-CDK2 inh)
O=S(=O)(c1ccccc1)c1cnc2ccc(F)cc2c1NCc1ccccc1	none
Cc1cc(C)n(-c2nc3c(c(=O)n2CC(N)=O)CCCC3)n1	HIV TAR-Tat 12.1 (no result: CDC25B-CDK2 inh)
COc1ccc(-c2coc3cc(O)ccc3c2=O)c(O)c1O	HIV TAR-Tat 22.7 (no result: CDC25B-CDK2 inh)
N#CC1=C2SCN(c3ccccc3)CN2C(=O)CC1c1cccc(Br)c1 (configuration not stated)	CDC25B-CDK2 inh 6.86
CCC(C)(C)NS(=O)(=O)c1ccc2c(c1)N(C(C)=O)CCS2	none (no result: CDC25B-CDK2 inh)
Cc1ccc2oc(C(=O)Nc3sc4c(c3C(=O)NCc3ccco3)CCC4)cc(=O)c2c1	none
CN1CCN(c2cc(NCCO)c3c4c(onc24)-c2ccccc2C3=O)CC1	HIV TAR-Tat 8.99
N#CC1=C2SCN(CCc3ccccc3)CN2C(=O)CC1c1ccc(F)cc1 (configuration not stated)	none
C1=C(c2ccc3c(c2)c2c4n3CCNC4CCC2)CCC1 (configuration not stated)	CDC25B-CDK2 inh 13.8 (no result: HIV TAR-Tat)
O=C(CCS(=O)(=O)c1ccc2c(c1)CCN2C(=O)C1CC1)Nc1ccccc1	none (no result: CDC25B-CDK2 inh)
Cc1ccc(C)n1-c1ncccc1O	none (no result: HIV TAR-Tat)
Oc1ccc2ncccc2c1C(Nc1ccccn1)c1ccc(Cl)cc1 (configuration not stated)	none
Cc1cc(NC(=O)CSc2nc(C3CCCCC3)nc3c2c(=O)n(C)c(=O)n3C)no1	none (no result: CDC25B-CDK2 inh)
O=C(O)/C=C/c1ccc(O)c(O)c1	none
CCOC(=O)CC1(NS(=O)(=O)c2cc(Br)cc3c2N(C(C)=O)CC3)CCCCC1	none (no result: CDC25B-CDK2 inh)
CCNC(=O)C1CCN(c2nc3ncc([N+](=O)[O-])cc3o2)CC1	none
COc1ccc(C2CC(=O)N3CN(c4ccc(F)cc4)CSC3=C2C#N)c(OC)c1 (configuration not stated)	CDC25B-CDK2 inh 4.4
COc1cc(OC)c(Nc2ncnc3sc(C(=O)O)c(C)c23)cc1Cl	HIV TAR-Tat 4.21 (no result: CDC25B-CDK2 inh)
Cc1cc(C2CCCN2C(=O)Cn2cc(Cl)cn2)on1 (configuration not stated)	none (no result: CDC25B-CDK2 inh)
COc1ccc(C(=O)Oc2ccc(N(C)C3=NS(=O)(=O)c4ccccc43)cc2)cc1OC	none
O=C(O)CNc1cc(N2CCC(c3ccccc3)CC2)c2noc3c2c1C(=O)c1ccccc1-3	CDC25B-CDK2 inh 5.1
N#Cc1nc(/C=C/c2cccs2)oc1N1CCNCC1	CDC25B-CDK2 inh 9.3
Clc1cc2c(c3ncccc13)OCN(CCc1ccccc1)C2	none (no result: HIV TAR-Tat)
O=c1cc(-c2ccccc2)[nH]c(=S)[nH]1	none (no result: HIV TAR-Tat)
Cc1ccc(NC(=O)CCc2nnc3ccc(NCc4ccc5c(c4)OCO5)nn23)nc1	none (no result: CDC25B-CDK2 inh)
COc1cccc(Nc2nc(NCCCN3CCOCC3)nc3c2cnn3C)c1	none (no result: CDC25B-CDK2 inh)
O=C(NC1CCCCC1)c1cc2ccccc2c(=O)s1	none
CCOC(=O)c1c(C)oc2c1c(CN1CCCC(C(=O)OCC)C1)c(O)c1ccccc12 (configuration not stated)	none (no result: HIV TAR-Tat)
N#CC1=C2SCN(Cc3cccnc3)CN2C(=O)CC1c1ccc(F)cc1 (configuration not stated)	none
COc1ccc(OC)c(C2CC(=O)N3CN(C4CCCCC4)CSC3=C2C#N)c1 (configuration not stated)	CDC25B-CDK2 inh 5.35
O=C(Nc1cc(F)ccc1F)N1CC=C(c2c[nH]c3ccccc23)CC1	none (no result: CDC25B-CDK2 inh)
CSc1ccc(NC(=O)C(C)n2nc(-c3ccc4c(c3)OCCO4)ccc2=O)cc1 (configuration not stated)	none
O=C(O)c1ccc(-c2cc(C(=O)O)c3c(-c4ccccc4)[nH]nc3n2)cc1	none (no result: CDC25B-CDK2 inh)
O=C(CSCC(=O)c1ccccc1)c1ccccc1	none (no result: HIV TAR-Tat)
CC(C)c1ccc([C@@H]2Nc3ccc(C(=O)O)cc3[C@@H]3C=CC[C@@H]32)cc1	none (no result: HIV TAR-Tat)
CN(C(=O)CSc1nc(-c2ccccc2)nc2cc(=O)[nH]n12)c1ccccc1	none (no result: CDC25B-CDK2 inh)
Nc1ccccc1SC/C=C/CSc1ccccc1N	CDC25B-CDK2 inh 14.9 (no result: HIV TAR-Tat)
COC(=O)C(C)Sc1nnc(CSc2nc(C)cc(C)n2)n1-c1ccc(OC)cc1 (configuration not stated)	none
Cc1cc2c3c(C)n(C4CCCCC4)c(C)c3c(C)nn2c1	none (no result: HIV TAR-Tat)
COc1ccc2c(c1)Cc1sc(NC(=O)c3ccc(Br)cc3)nc1-2	CDC25B-CDK2 inh 18
O=S1(=O)C[C@H](NCCc2ccccc2)[C@@H](S(=O)(=O)c2ccccc2)C1	none
N=C1C(c2nc3ccccc3[nH]2)=C(O)CN1c1ccc(F)cc1	none
Cc1ccc(C)n1-c1ccc(Cl)c(C(=O)NN)c1	CDC25B-CDK2 inh 19 (no result: HIV TAR-Tat)
O=c1cnnc(Nc2ccc3c(c2)OCCO3)[nH]1	none
Fc1ccccc1-c1ccc(-c2nn3c(-c4ccco4)nnc3s2)o1	HIV TAR-Tat 19.9
